Growth data for 39 compounds are collected here from PubChem BioAssay (NCI).

Compounds without any hit were thinned out: in the full panel of roughly 83,000, 20% have a hit.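 Compound tested at a single concentration for 48 hours in 96-well plates; a percent growth value below 10 was scored as active.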 The source made the active and inactive calls.

The test system of one assay is TK-10 renal. Description: NCI-60 one-dose screen, 48 h (100 = growth as untreated, 0 = no growth, -100 = all killed). The conditions noted are these: 10 µM unless noted.
On to `COc1ccccc1-c1nc2ccc3[nH]ncc3c2c2c1CCCC2`, for which the growth is 60.4% (inactive).

With `O=c1ccc2nc(-c3ccccc3)nn(-c3ccccn3)c-2c1`, the growth was -83.4% (active).

Consider `Nc1ncc(-c2ccc3ncnc(N4CCc5cc(F)c(Cl)cc54)c3c2)cc1C=O`, for which the growth is -6.72% (active).

On to `C#Cc1ccc(NC(=O)Cc2ccc(/C=C/C(=O)c3nccn3C)cc2)cc1`, for which the growth is 94.9% (inactive).

Turning to `CCCCN(CCC#N)C(N)=O`, the growth was 98.9% (inactive).

Regarding `COc1ccc(-c2cn(Cc3ccc4c(Br)cc(Br)c(O)c4n3)nn2)cc1`, the growth is 91.3% (inactive).

With `CCc1ccc(Cc2cnc(NC(=O)c3cc(C)oc3C)s2)cc1`, the growth was 60.1% (inactive).

`COc1cc(/C=C/c2cc(/C=C/c3ccc(O)c(OC)c3)n(C(=O)Nc3ccc(C)cc3C)n2)ccc1O`: the growth was 15.9% (inactive).

With `Clc1nc(N2CCC[N+]3(CC2)CC[N+]2(CCCNCC2)CC3)nc(N2CCC[N+]3(CC2)CC[N+]2(CCCNCC2)CC3)n1` (stereo not drawn), the growth is 133% (inactive).

For the compound `O=S(=O)(Nc1ccc(Br)cc1)c1ccc(-c2cnc(C3CC3)o2)cc1`, the growth was 64.1% (inactive).

For the compound `O=C1N/C(=N/N=C(c2ccccc2)c2ccccc2)S/C1=C\c1ccc(Br)cc1`, the growth was 107% (inactive).

As to `COc1cc(OCc2cccc(-c3ccc4c(c3)OCCO4)c2C)cc(OC)c1C=O`, the growth was 43.4% (inactive).

Consider `COC(=O)c1c(C)nc(C)c2c1C(=O)C(Br)=C(NCCCCO)C2=O`, for which the growth is 119% (inactive).

With `COc1ccc(CNc2c3ccccc3nc3ccccc23)cc1OC`, the growth was 32.3% (inactive).

With `COc1cc(/C=C/C(=O)c2ccc(-n3cc(CN4CCN(c5cc6c(cc5F)c(=O)c(C(=O)O)cn6C5CC5)CC4)nn3)cc2)cc(OC)c1OC`, the growth was 97.8% (inactive).

For `CCCCCC(C)(O)C(C(=O)O)c1ccccc1` (stereo not drawn), the growth is 104% (inactive).

Consider `C[C@@H]1N=C(c2ccc(Cl)cc2Cl)Nc2nc3ccccn3c2C1=O`, for which the growth was 74.5% (inactive).

On to `O=C(Nc1ccccc1)Nc1ccccc1CNc1nc(Nc2ccc(OCCN3CCCC3)cc2)ncc1Cl`, for which the growth was 94.8% (inactive).

On to `COc1ccc(S(=O)(=O)N(C)c2oc(-c3ccc(Cl)cc3)nc2C#N)cc1`, for which the growth is 94.3% (inactive).

On to `COc1cccc(C(=O)Nc2cccc(NC(=O)c3ccccn3)c2)c1`, for which the growth is 96.6% (inactive).

On to `CS(=O)(=O)c1ccc(/C(=N/NC(N)=S)c2ccc(F)cc2)cc1`, for which the growth was 115% (inactive).

On to `CSc1nc(N)c2c(n1)NC(c1ccccc1)C1CCc3ccccc3C1=N2` (stereo not drawn), for which the growth is 112% (inactive).

On to `COc1cccc(CNc2nnc(C)c(C)n2)c1O`, for which the growth was 108% (inactive).

Regarding `COc1ccc(NC(=O)CSc2oc(-c3ccccc3)nc2S(=O)(=O)c2ccc(Cl)cc2)c(OC)c1`, the growth was 67.1% (inactive).

For `O=C(c1ccc(F)cc1)C1CCN(CCn2c(=O)[nH]c3ccccc3c2=O)CC1`, the growth was 105% (inactive).

With `CC(=O)OCC(=O)O[C@@H]1C[C@]2(C(C)C)O[C@@]1(C)[C@@H]1CC[C@@H](C)[C@H]1[C@@H]2OC(=O)/C=C/c1ccccc1`, the growth was 81.1% (inactive).

As to `O=C(Nc1ncc(Cc2ccccc2)s1)c1cc(-c2ccccc2)nc2ccccc12`, the growth is 98.1% (inactive).

For the compound `O=c1cc(-c2nccc3c2[nH]c2ccccc23)c2cc(Cl)ccc2o1`, the growth is 85.3% (inactive).

For the compound `O=C(CN1C(=O)NC2NC(=O)NC21)N/N=C/c1cccc([N+](=O)[O-])c1` (stereo not drawn), the growth is 106% (inactive).

Regarding `CCCCCCCCCCCCCC[n+]1ccc2c(C)c3c(c(C)c2c1)c1cc(O)ccc1n3CC`, the growth was -46.6% (active).

Consider `C=C(C)[C@@H]1CCC[C@]2(C(=O)OC)CC[C@]3(C)[C@@H](CC[C@@H]4[C@@]5(C)CCCNC(C)(C)[C@@H]5CC[C@]43C)[C@@H]12`, for which the growth is 90.4% (inactive).

As for `COc1cc2c(cc1-c1c(C)noc1C)ncc1nc(C3CCOCC3)n(C3CCC(OC(F)F)CC3)c12` (stereo not drawn), the growth was 21.4% (inactive).

`O=C1CCC(C(=O)N/N=C/c2ccc([N+](=O)[O-])cc2)N1` (stereo not drawn): the growth was 93% (inactive).

In the case of `COc1cc(C(=O)/C=C/c2c(-c3cccs3)nc3sc(C)cn23)cc(OC)c1OC`, the growth is 8.26% (active).

As to `O=C(NS(=O)(=O)c1ccccc1)n1cc(-c2ccncc2)c(-c2cc(O)cc(Cl)c2)n1`, the growth is 127% (inactive).

Take `COC(CCP(=O)(c1ccccc1)c1ccccc1)(C(=O)c1ccccc1)c1ccccc1` (stereo not drawn): the growth was 81.1% (inactive).

For `Cn1nc(-c2ccc(Cl)cc2)nc2c(=O)n(C)c(=O)nc1-2`, the growth was 70.3% (inactive).

In the case of `CC1(C)CCC[C@]23C(=O)O[C@](O)(C(=O)C4=C[C@@](C)(/C=C/CCCc5ccc6ccc7cccc8ccc5c6c78)CC[C@@]42O)[C@@H]13`, the growth was -88.7% (active).

As for `COc1ccc(C2=C/C(=C\c3ccccc3O)C(=O)N2Cc2ccccc2)cc1`, the growth is 85.3% (inactive).

The subject of the next assay is ACHN renal. The assay is described as above. The settings on record: 10 µM unless noted.
Take `COc1ccccc1-c1nc2ccc3[nH]ncc3c2c2c1CCCC2`: the growth is 58.2% (inactive).

In the case of `O=c1ccc2nc(-c3ccccc3)nn(-c3ccccn3)c-2c1`, the growth was -91.9% (active).

Regarding `Nc1ncc(-c2ccc3ncnc(N4CCc5cc(F)c(Cl)cc54)c3c2)cc1C=O`, the growth was 7.1% (active).

With `C#Cc1ccc(NC(=O)Cc2ccc(/C=C/C(=O)c3nccn3C)cc2)cc1`, the growth was 96.5% (inactive).

Turning to `CCCCN(CCC#N)C(N)=O`, the growth is 97.7% (inactive).

In the case of `COc1ccc(-c2cn(Cc3ccc4c(Br)cc(Br)c(O)c4n3)nn2)cc1`, the growth is -68.7% (active).

As for `CCc1ccc(Cc2cnc(NC(=O)c3cc(C)oc3C)s2)cc1`, the growth is 48.7% (inactive).

Turning to `COc1cc(/C=C/c2cc(/C=C/c3ccc(O)c(OC)c3)n(C(=O)Nc3ccc(C)cc3C)n2)ccc1O`, the growth is 5.29% (active).

For `Clc1nc(N2CCC[N+]3(CC2)CC[N+]2(CCCNCC2)CC3)nc(N2CCC[N+]3(CC2)CC[N+]2(CCCNCC2)CC3)n1` (stereo not drawn), the growth was 115% (inactive).

`O=S(=O)(Nc1ccc(Br)cc1)c1ccc(-c2cnc(C3CC3)o2)cc1`: the growth is 30.8% (inactive).

On to `O=C1N/C(=N/N=C(c2ccccc2)c2ccccc2)S/C1=C\c1ccc(Br)cc1`, for which the growth was 97.7% (inactive).

For the compound `COc1cc(OCc2cccc(-c3ccc4c(c3)OCCO4)c2C)cc(OC)c1C=O`, the growth was 48% (inactive).

As to `COC(=O)c1c(C)nc(C)c2c1C(=O)C(Br)=C(NCCCCO)C2=O`, the growth is 84.7% (inactive).

Regarding `COc1ccc(CNc2c3ccccc3nc3ccccc23)cc1OC`, the growth was 4.11% (active).

For `COc1cc(/C=C/C(=O)c2ccc(-n3cc(CN4CCN(c5cc6c(cc5F)c(=O)c(C(=O)O)cn6C5CC5)CC4)nn3)cc2)cc(OC)c1OC`, the growth is 93.4% (inactive).

Consider `CCCCCC(C)(O)C(C(=O)O)c1ccccc1` (stereo not drawn), for which the growth was 96.1% (inactive).

As for `C[C@@H]1N=C(c2ccc(Cl)cc2Cl)Nc2nc3ccccn3c2C1=O`, the growth was 60.2% (inactive).

For the compound `O=C(Nc1ccccc1)Nc1ccccc1CNc1nc(Nc2ccc(OCCN3CCCC3)cc2)ncc1Cl`, the growth was 18.2% (inactive).

Turning to `COc1ccc(S(=O)(=O)N(C)c2oc(-c3ccc(Cl)cc3)nc2C#N)cc1`, the growth was 101% (inactive).

For `COc1cccc(C(=O)Nc2cccc(NC(=O)c3ccccn3)c2)c1`, the growth was 100% (inactive).

As to `CS(=O)(=O)c1ccc(/C(=N/NC(N)=S)c2ccc(F)cc2)cc1`, the growth is 100% (inactive).

Turning to `CSc1nc(N)c2c(n1)NC(c1ccccc1)C1CCc3ccccc3C1=N2` (stereo not drawn), the growth is 72.3% (inactive).

Regarding `COc1cccc(CNc2nnc(C)c(C)n2)c1O`, the growth was 110% (inactive).

For `COc1ccc(NC(=O)CSc2oc(-c3ccccc3)nc2S(=O)(=O)c2ccc(Cl)cc2)c(OC)c1`, the growth was 36.6% (inactive).

Turning to `O=C(c1ccc(F)cc1)C1CCN(CCn2c(=O)[nH]c3ccccc3c2=O)CC1`, the growth is 94.8% (inactive).

For `CC(=O)OCC(=O)O[C@@H]1C[C@]2(C(C)C)O[C@@]1(C)[C@@H]1CC[C@@H](C)[C@H]1[C@@H]2OC(=O)/C=C/c1ccccc1`, the growth was -4.65% (active).

`O=C(Nc1ncc(Cc2ccccc2)s1)c1cc(-c2ccccc2)nc2ccccc12`: the growth was 99.4% (inactive).

On to `O=c1cc(-c2nccc3c2[nH]c2ccccc23)c2cc(Cl)ccc2o1`, for which the growth was 47.3% (inactive).

With `O=C(CN1C(=O)NC2NC(=O)NC21)N/N=C/c1cccc([N+](=O)[O-])c1` (stereo not drawn), the growth was 104% (inactive).

For the compound `CCCCCCCCCCCCCC[n+]1ccc2c(C)c3c(c(C)c2c1)c1cc(O)ccc1n3CC`, the growth is -25.3% (active).

For the compound `C=C(C)[C@@H]1CCC[C@]2(C(=O)OC)CC[C@]3(C)[C@@H](CC[C@@H]4[C@@]5(C)CCCNC(C)(C)[C@@H]5CC[C@]43C)[C@@H]12`, the growth was 88.2% (inactive).

Consider `COc1cc2c(cc1-c1c(C)noc1C)ncc1nc(C3CCOCC3)n(C3CCC(OC(F)F)CC3)c12` (stereo not drawn), for which the growth was 54.2% (inactive).

On to `O=C1CCC(C(=O)N/N=C/c2ccc([N+](=O)[O-])cc2)N1` (stereo not drawn), for which the growth was 101% (inactive).

Turning to `COc1cc(C(=O)/C=C/c2c(-c3cccs3)nc3sc(C)cn23)cc(OC)c1OC`, the growth was 12.7% (inactive).

As to `O=C(NS(=O)(=O)c1ccccc1)n1cc(-c2ccncc2)c(-c2cc(O)cc(Cl)c2)n1`, the growth is 84.5% (inactive).

In the case of `COC(CCP(=O)(c1ccccc1)c1ccccc1)(C(=O)c1ccccc1)c1ccccc1` (stereo not drawn), the growth is 71.5% (inactive).

With `Cn1nc(-c2ccc(Cl)cc2)nc2c(=O)n(C)c(=O)nc1-2`, the growth is -88.7% (active).

Take `CC1(C)CCC[C@]23C(=O)O[C@](O)(C(=O)C4=C[C@@](C)(/C=C/CCCc5ccc6ccc7cccc8ccc5c6c78)CC[C@@]42O)[C@@H]13`: the growth is -100% (active).

On to `COc1ccc(C2=C/C(=C\c3ccccc3O)C(=O)N2Cc2ccccc2)cc1`, for which the growth is 93.4% (inactive).
